Source: PubChem BioAssay (NCATS)
Inconclusive results are not listed. Activity calls are given as the source filed them. Unless noted, calls come from the whole dose curve; as a rule, active = well fitted curve in the direction sought with a large enough effect; inconclusive = small, poorly fitted or top-dose-only effect, or another doubt; inactive = no such curve, though single readings can be large; an effect the other way counts as inactive or inconclusive.

Tests used:
[1] = target: Alpha-galactosidase (Coffea arabica) (UniProt Q42656); assay: Counterscreen for Glucocerebrosidase Inhibitors: qHTS Assay for Coffee Bean alpha-Galactosidase at pH 4.5 (AID 957);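 note: series mostly up to about 77 µM; plate controls were enzyme alone for no effect and no enzyme for full effect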
Alpha-galactosidase (Coffea arabica), sequence (Q42656 whole entry, looked up): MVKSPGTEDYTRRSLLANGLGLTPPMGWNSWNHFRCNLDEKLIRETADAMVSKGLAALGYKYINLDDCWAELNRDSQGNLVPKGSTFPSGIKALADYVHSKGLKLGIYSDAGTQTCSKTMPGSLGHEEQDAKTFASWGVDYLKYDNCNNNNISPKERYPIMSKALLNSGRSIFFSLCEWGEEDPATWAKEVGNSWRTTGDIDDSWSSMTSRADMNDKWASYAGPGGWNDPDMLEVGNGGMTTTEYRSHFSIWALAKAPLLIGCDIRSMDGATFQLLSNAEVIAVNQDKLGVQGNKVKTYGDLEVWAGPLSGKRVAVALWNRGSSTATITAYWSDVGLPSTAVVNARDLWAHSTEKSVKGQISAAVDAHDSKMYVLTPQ
Method in brief: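 Fluorogenic qHTS at pH 4.5 (citrate buffer with Tween-20): 2 nM enzyme, 80 uM 4-MU-alpha-galactoside substrate, compound titrated 0.7 nM to 77 uM, 20 min room temperature. Glycine/NaOH stop; 4-MU read Ex 365/Em 440; Hill-equation AC50 against no-enzyme and enzyme controls.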

[2] = target: Alpha-galactosidase (Coffea arabica) (UniProt Q42656); assay: Counterscreen for Glucocerebrosidase Inhibitors: qHTS Assay for Coffee Bean alpha-Galactosidase at pH 5.9 (AID 998);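 note: plate controls were uninhibited enzyme for no effect and no-enzyme basal signal for full effect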
Method in brief: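 Enzyme 2 nM + cpd (0.7 nM–77 uM titration) + 4-MU-alpha-Gal 80 uM, pH 5.9 citrate/Tween-20, RT 20 min, NaOH/glycine stop pH 10, fluor 365/440. Normalized to no-enzyme and full-activity controls; Hill-fit AC50.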

[3] = Inducers of the Endoplasmic Reticulum Stress Response (ERSR) in human glioma: Validation (AID 504836); note: 0% is about no effect
Method in brief: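 Stably transfected U87-MG glioma cells carrying a GRP78-based luciferase sensor; 16 h compound incubation. Luminescence end-point read 10 min after Bright-Glo addition at room temperature.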

[4] = qHTS for Inhibitors of the Functional Ribonucleoprotein Complex (vRNP) of Lassa (LASV) Arenavirus: LASV Primary Screen - GLuc reporter signal (AID 1347082; calls by dose curve; tested in HEK293 reporter line; note: series mostly up to about 57 µM; % is set by controls: 0 for no effect and ±100 for the full control effect; nearly all actives have a fitted effect of over 60% in size)
[5] = qHTS for Inhibitors of the Functional Ribonucleoprotein Complex (vRNP) of Lassa (LASV) Arenavirus: Viability assay - alamar blue signal for LASV Primary Screen (AID 1347083; calls by dose curve; tested in HEK293 reporter line; note: series mostly up to about 57 µM; % is set by controls: 0 for no effect and ±100 for the full control effect; nearly all actives have a fitted effect of over 80% in size)
[6] = qHTS for Inhibitors of the Functional Ribonucleoprotein Complex (vRNP) of Lymphocytic Choriomeningitis Arenaviruses (LCMV): Viability assay - alamar blue signal for LCMV Primary Screen (AID 1347085; calls by dose curve; tested in HEK293 reporter line; note: series mostly up to about 57 µM; % is set by controls: 0 for no effect and ±100 for the full control effect; nearly all actives have a fitted effect of over 80% in size)
[7] = target: Nucleoprotein (Lymphocytic choriomeningitis virus (strain Armstrong)) (UniProt P09992); assay: qHTS for Inhibitors of the Functional Ribonucleoprotein Complex (vRNP) of Lymphocytic Choriomeningitis Arenaviruses (LCMV): LCMV Primary Screen - GLuc reporter signal (AID 1347086; calls by dose curve; note: series mostly up to about 57 µM; % is set by controls: 0 for no effect and ±100 for the full control effect; nearly all actives have a fitted effect of over 70% in size)
Nucleoprotein (Lymphocytic choriomeningitis virus (strain Armstrong)), sequence (P09992 whole entry, looked up): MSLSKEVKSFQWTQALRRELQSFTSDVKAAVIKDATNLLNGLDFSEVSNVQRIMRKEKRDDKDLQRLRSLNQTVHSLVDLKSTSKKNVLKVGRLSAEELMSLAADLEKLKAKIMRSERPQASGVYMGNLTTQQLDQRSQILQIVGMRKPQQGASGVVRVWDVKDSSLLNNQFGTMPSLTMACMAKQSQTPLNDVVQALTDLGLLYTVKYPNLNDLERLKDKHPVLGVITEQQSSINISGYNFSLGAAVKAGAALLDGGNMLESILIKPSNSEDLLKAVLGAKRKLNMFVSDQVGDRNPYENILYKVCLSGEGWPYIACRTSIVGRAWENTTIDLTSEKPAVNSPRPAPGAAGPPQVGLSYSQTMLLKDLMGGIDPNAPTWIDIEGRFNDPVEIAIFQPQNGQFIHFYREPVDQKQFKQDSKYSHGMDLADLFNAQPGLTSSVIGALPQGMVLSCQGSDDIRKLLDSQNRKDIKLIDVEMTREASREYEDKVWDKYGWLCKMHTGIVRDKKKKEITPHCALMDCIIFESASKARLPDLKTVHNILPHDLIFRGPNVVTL

[8] = target: Bile acid receptor (Homo sapiens) (UniProt Q96RI1); assay: qHTS assay for small molecule agonists of farnesoid X receptor signaling (AID 588527; calls by dose curve;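 note: series mostly up to about 77 µM; 0% = vehicle basal and 100% = reference agonist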); conditions: HEK293T FXR-UAS-bla, beta-lactamase ratio, 16 h; activation: active compounds read high
Bile acid receptor (Homo sapiens), sequence (Q96RI1 whole entry, looked up): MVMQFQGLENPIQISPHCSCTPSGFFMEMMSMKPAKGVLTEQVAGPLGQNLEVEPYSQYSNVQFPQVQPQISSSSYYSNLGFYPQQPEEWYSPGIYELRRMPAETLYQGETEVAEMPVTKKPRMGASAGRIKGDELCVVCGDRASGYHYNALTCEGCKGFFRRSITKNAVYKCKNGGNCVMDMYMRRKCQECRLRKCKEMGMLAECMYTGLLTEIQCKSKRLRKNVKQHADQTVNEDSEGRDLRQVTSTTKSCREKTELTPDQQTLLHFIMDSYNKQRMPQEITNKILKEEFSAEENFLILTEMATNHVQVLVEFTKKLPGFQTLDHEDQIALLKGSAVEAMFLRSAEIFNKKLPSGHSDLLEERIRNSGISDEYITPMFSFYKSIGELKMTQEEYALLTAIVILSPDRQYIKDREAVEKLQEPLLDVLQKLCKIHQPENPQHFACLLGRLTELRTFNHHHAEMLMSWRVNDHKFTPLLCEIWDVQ
Method in brief: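 Read-out: beta-lactamase reporter fluorescence with CCF4 substrate in GeneBLAzer FXR-UAS-bla HEK293T cells, after 16 h compound exposure at 37 C. Response scaled between DMSO basal (0%) and chenodeoxycholic acid at 100 uM (100%).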

[9] = target: Peroxisome proliferator-activated receptor delta (Homo sapiens) (UniProt Q03181); assay: qHTS assay for small molecule agonists of peroxisome proliferator-activated receptor delta signaling (AID 588534; calls by dose curve;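 note: 0% = DMSO basal wells and 100% = positive control agonist at 10 µM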)
Peroxisome proliferator-activated receptor delta (Homo sapiens), sequence (Q03181 whole entry, looked up): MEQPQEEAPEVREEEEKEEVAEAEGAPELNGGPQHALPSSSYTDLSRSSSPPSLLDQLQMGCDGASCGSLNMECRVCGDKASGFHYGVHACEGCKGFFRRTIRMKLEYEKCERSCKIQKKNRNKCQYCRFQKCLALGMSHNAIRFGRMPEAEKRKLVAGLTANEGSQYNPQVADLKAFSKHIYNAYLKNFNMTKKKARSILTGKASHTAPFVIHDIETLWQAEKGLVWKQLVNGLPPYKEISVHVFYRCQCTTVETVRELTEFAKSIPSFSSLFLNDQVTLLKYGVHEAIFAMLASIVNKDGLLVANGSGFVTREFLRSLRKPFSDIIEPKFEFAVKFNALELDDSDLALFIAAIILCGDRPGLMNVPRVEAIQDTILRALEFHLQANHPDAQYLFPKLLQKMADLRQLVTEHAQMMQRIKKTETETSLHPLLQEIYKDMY
Method in brief: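 Agonist-mode beta-lactamase reporter readout (CCF4 dye, 2 h at RT) after 18 h at 37 °C exposure to a titration; Hill-equation fitting gave EC50 and maximal response.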

CN=c1nc(-c2ccccc2)n(-c2ccccc2)s1
inactive: outcome [1] | outcome [2] | outcome [3] | Potency [4] | Potency [5] | Potency [6] | Potency [7]

CCCCC(CC)CO (stereo unspecified)
inactive: activation [8] -0.465% | Potency [9] | Potency [4] | Potency [5] | Potency [6] | Potency [7]

CC[C@@H]1Cc2cc(O)ccc2C2=C1c1ccc(O)cc1C[C@H]2CC
inactive: outcome [1] | outcome [2] | outcome [3] | Potency [4] | Potency [5] | Potency [6] | Potency [7]

NCCCCC(=O)O
inactive: outcome [1] | outcome [2] | outcome [3] | Potency [4] | Potency [5] | Potency [6] | Potency [7]

CN(C)S(=O)(=O)c1ccc2c(c1)/C(=C/c1cc3c([nH]1)CCCC3)C(=O)N2
inactive: outcome [1] | outcome [2] | outcome [3] | Potency [4] | Potency [5] | Potency [6] | Potency [7]

O=c1cc(-c2ccc(O)cc2)oc2cc(O)cc(O)c12
inactive: outcome [1] | outcome [2] | outcome [3] | Potency [4] | Potency [5] | Potency [6] | Potency [7]
